Laboratory results as given in PubChem BioAssay (NCI).
Several values for one entry are separate records, joined by “and”; a condition that tells them apart may be missing. Equal values may be shown once. This is part of a sample that, as a whole, favours compounds with a hit. Of some 83,000 tested, about 20% had one in any assay.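 Single-dose data. Exposure time 48 hours. Values below 10 considered active.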 Activity calls are given as the source filed them.

Legend:
Assay in all cases: NCI-60 one-dose screen, 48 h (100 = growth as untreated, 0 = no growth, -100 = all killed)
SR leukemia = conditions: 10 µM unless noted
RPMI-8226 leukemia = tested on: RPMI-8226 leukemia
OVCAR-8 ovarian = conditions: 10 µM unless noted
OVCAR-5 ovarian = tested on: OVCAR-5 ovarian
OVCAR-4 ovarian = tested on: OVCAR-4 ovarian
SK-OV-3 ovarian = conditions: 10 µM unless noted
IGROV1 ovarian = tested on: IGROV1 ovarian
OVCAR-3 ovarian = tested on: OVCAR-3 ovarian
HS 578T breast = tested on: HS 578T breast
NCI/ADR-RES ovarian = tested on: NCI/ADR-RES ovarian
T-47D breast = tested on: T-47D breast
BT-549 breast = tested on: BT-549 breast
MDA-MB-435 melanoma = conditions: 10 µM unless noted
SW-620 colon = conditions: 10 µM unless noted
MCF7 breast = tested on: MCF7 breast
HCT-116 colon = tested on: HCT-116 colon
HCC-2998 colon = tested on: HCC-2998 colon
KM12 colon = tested on: KM12 colon

Measured: growth

CC1=CC(O)C2CC1C2(C)C (stereo not drawn)
inactive: SR leukemia 101% and 97.3% | RPMI-8226 leukemia; 10 µM unless noted 111% and 107% | OVCAR-8 ovarian 105% and 104% | OVCAR-5 ovarian; 10 µM unless noted 104% and 110% | OVCAR-4 ovarian; 10 µM unless noted 99.7% and 108% | SK-OV-3 ovarian 94.3% and 104% | IGROV1 ovarian; 10 µM unless noted 101% and 99.3% | OVCAR-3 ovarian; 10 µM unless noted 110% and 113% | HS 578T breast; 10 µM unless noted 97.5% and 106% | NCI/ADR-RES ovarian; 10 µM unless noted 108% and 109% | T-47D breast; 10 µM unless noted 96% and 106% | BT-549 breast; 10 µM unless noted 98.9% | MDA-MB-435 melanoma 103% and 97.3% | SW-620 colon 105% and 108% | MCF7 breast; 10 µM 101% and 98.9% | HCT-116 colon; 10 µM unless noted 103% | HCC-2998 colon; 10 µM unless noted 95.4% and 112% | KM12 colon; 10 µM unless noted 101% and 114%

COc1ccccc1/C=C\C(=O)c1ccccc1
inactive: SR leukemia 15.3% | OVCAR-8 ovarian 75.8% | OVCAR-5 ovarian; 10 µM unless noted 84% | OVCAR-4 ovarian; 10 µM unless noted 81.2% | SK-OV-3 ovarian 94.5% | IGROV1 ovarian; 10 µM unless noted 64.4% | OVCAR-3 ovarian; 10 µM unless noted 110% | HS 578T breast; 10 µM unless noted 86% | NCI/ADR-RES ovarian; 10 µM unless noted 14.2% | T-47D breast; 10 µM unless noted 81.9% | BT-549 breast; 10 µM unless noted 83.2% | MDA-MB-435 melanoma 46.4% | HCT-116 colon; 10 µM unless noted 22% | HCC-2998 colon; 10 µM unless noted 97% | KM12 colon; 10 µM unless noted 29.5%
active: RPMI-8226 leukemia; 10 µM unless noted -13.3% | SW-620 colon 2.63% | MCF7 breast; 10 µM 5.24%

COC(=O)[C@@]12OC[C@]34[C@H]([C@@H](O)[C@@H]1O)[C@@]1(C)[C@H](O)C(=O)C=C(C)[C@@H]1C[C@H]3OC(=O)C(OC(C)=O)[C@@H]24 (stereo partly drawn)
inactive: NCI/ADR-RES ovarian; 10 µM unless noted 16%
active: SR leukemia -43% | RPMI-8226 leukemia; 10 µM unless noted -69.8% | OVCAR-8 ovarian -18.6% | OVCAR-5 ovarian; 10 µM unless noted -11.5% | OVCAR-4 ovarian; 10 µM unless noted 3.68% | SK-OV-3 ovarian -9.46% | IGROV1 ovarian; 10 µM unless noted -58% | OVCAR-3 ovarian; 10 µM unless noted -48.4% | HS 578T breast; 10 µM unless noted -33% | T-47D breast; 10 µM unless noted -20.5% | BT-549 breast; 10 µM unless noted -53.1% | MDA-MB-435 melanoma -81.2% | SW-620 colon -38.2% | MCF7 breast; 10 µM -19.2% | HCT-116 colon; 10 µM unless noted -54.1% | HCC-2998 colon; 10 µM unless noted -75.8% | KM12 colon; 10 µM unless noted -57.8%

O=C(Nc1c(Cl)cccc1Cl)Oc1cccc2cccnc12
inactive: RPMI-8226 leukemia; 10 µM 45.7% | OVCAR-5 ovarian; 10 µM 103% | OVCAR-5 ovarian; 100 µM 34.1% | OVCAR-4 ovarian; 10 µM 15.9% | OVCAR-4 ovarian; 100 µM 14.5% | IGROV1 ovarian; 10 µM 27% | IGROV1 ovarian; 100 µM 14.4% | OVCAR-3 ovarian; 10 µM 14% | HS 578T breast; 10 µM 90.6% | HS 578T breast; 100 µM 46.6% | NCI/ADR-RES ovarian; 10 µM 13.5% | T-47D breast; 10 µM 30.2% | BT-549 breast; 10 µM 78.5% | BT-549 breast; 100 µM 23.5% | HCT-116 colon; 10 µM 14.3% | HCC-2998 colon; 10 µM 93.4% | HCC-2998 colon; 100 µM 42.2% | KM12 colon; 10 µM 47%
active: SR leukemia 5.64% [100 µM] | RPMI-8226 leukemia; 100 µM 2.58% | OVCAR-3 ovarian; 100 µM 4.16% | NCI/ADR-RES ovarian; 100 µM 3.5% | T-47D breast; 100 µM 7.28% | MCF7 breast; 10 µM 3.58% | MCF7 breast; 100 µM -1.84% | HCT-116 colon; 100 µM 8.1% | KM12 colon; 100 µM 5.56%

CCCCCCCCCCCCCCNCc1ccccc1
inactive: SR leukemia 11.8% | RPMI-8226 leukemia; 10 µM unless noted 34.5% | OVCAR-8 ovarian 87% | OVCAR-5 ovarian; 10 µM unless noted 105% | OVCAR-4 ovarian; 10 µM unless noted 80.3% | SK-OV-3 ovarian 97.8% | IGROV1 ovarian; 10 µM unless noted 97.7% | OVCAR-3 ovarian; 10 µM unless noted 91.4% | HS 578T breast; 10 µM unless noted 95% | NCI/ADR-RES ovarian; 10 µM unless noted 79.6% | T-47D breast; 10 µM unless noted 72.9% | BT-549 breast; 10 µM unless noted 96.6% | MDA-MB-435 melanoma 72.2% | SW-620 colon 42.5% | MCF7 breast; 10 µM 51.2% | HCT-116 colon; 10 µM unless noted 86.8% | HCC-2998 colon; 10 µM unless noted 16.1% | KM12 colon; 10 µM unless noted 62.5%

Oc1c(Br)c(Br)c(O)c(Br)c1Br
active: OVCAR-3 ovarian; 10 µM unless noted 5.11%
inactive: SR leukemia 63.2% | RPMI-8226 leukemia; 10 µM unless noted 104% | OVCAR-8 ovarian 102% | OVCAR-5 ovarian; 10 µM unless noted 129% | OVCAR-4 ovarian; 10 µM unless noted 68.7% | SK-OV-3 ovarian 156% | IGROV1 ovarian; 10 µM unless noted 115% | HS 578T breast; 10 µM unless noted 144% | NCI/ADR-RES ovarian; 10 µM unless noted 102% | T-47D breast; 10 µM unless noted 25.2% | BT-549 breast; 10 µM unless noted 95.3% | MCF7 breast; 10 µM 67% | HCT-116 colon; 10 µM unless noted 96.2% | HCC-2998 colon; 10 µM unless noted 128% | KM12 colon; 10 µM unless noted 110%

O[C@H]1[C@H]2c3cc4c(cc3CN3CCC(=C[C@@H]1O)[C@H]23)OCO4
inactive: SR leukemia 32.7% | RPMI-8226 leukemia; 10 µM unless noted 23.1% | OVCAR-8 ovarian 26.7% | OVCAR-5 ovarian; 10 µM unless noted 34.5% | OVCAR-4 ovarian; 10 µM unless noted 16.5% | SK-OV-3 ovarian 22% | IGROV1 ovarian; 10 µM unless noted 40.8% | OVCAR-3 ovarian; 10 µM unless noted 34.5% | HS 578T breast; 10 µM unless noted 42.7% | NCI/ADR-RES ovarian; 10 µM unless noted 19.1% | T-47D breast; 10 µM unless noted 34.5% | BT-549 breast; 10 µM unless noted 71.2% | MDA-MB-435 melanoma 32.5% | SW-620 colon 30.4% | MCF7 breast; 10 µM 11.7% | HCT-116 colon; 10 µM unless noted 13.5% | HCC-2998 colon; 10 µM unless noted 18.9% | KM12 colon; 10 µM unless noted 21.2%
